Measured values taken from PMC12136788.
Numbering of substitutions follows the chain as printed. The full ranking holds about 5,800 sequences; the median of “enrichment r” is about 0.54, and the highest 2% start at about 16. This is one part of a sample in which the highest values are shown more often than they occur.

B1: chr5:136977529:136977630:-|3pUTR|ENSG00000152377|msi1|FALSE|unique (ssRNA)
RNA: GGGAGUUCUACAGUCCGACGAUCACAAGCCAUCUCUUUCAUUUCUGCUUGAAGCCCCUUGGCUGCAGCAAUCCUGUCUGCCAUAGGUUUCUUCCUUCCUUACCUACUCAAGGGCUUUUUCUAAGGCAUGCACACAUAUCUCCUCAACAGAGGAUUGAGCAUCA
B2: chr12:100625254:100625355:+|3pUTR|ENSG00000139354|unk|total|mutant (ssRNA)
RNA: GGGAGUUCUACAGUCCGACGAUCAUAUGUAUUAAAUAUGGAGUUCAUAUACCUGCUAAUAUCAACGGUGGUGCUCUUACUAUCCGUUAAUUGCAUUUUGGUUAAAAAAAAAAAAGCAACAGUUUGGCACUUGUCCUACAAAAGCAACAGAGGAUUGAGCAUCA
B3: chr3:48857559:48857660:-|3pUTR|ENSG00000178537|unk|total|mutant (ssRNA)
RNA: GGGAGUUCUACAGUCCGACGAUCGGCUGAAGGCUGCUCAAGUUCACUUCUGGAUGCUGGAAGCUGUCGUUGAGGAGAAGGAGCCGUAAGCAGAACUAAGCAGUCUUGGAGGGCAAGGGGAGGGGAAUGGUGAGAUCCGAGCCCCAACAGAGGAUUGAGCAUCA
B4: chr2:20282997:20283108:-|CDS|ENSG00000055917|unk|total|mutant (ssRNA)
RNA: GGGAGUUCUACAGUCCGACGAUCACUAAUCUGCAAUCUAAUUCAUUUUAUGGAAGCAGUUCUUUGACUAACCGCUCCCAGAGCCGUUCUUUAUUUUCUCAUGGACCUGGUCAACCUGGAAGUACAUCUCUUGGCUUUGGAAGUCAACAGAGGAUUGAGCAUCA
B5: chr17:10306458:10306629:-|CDS|ENSG00000006788|control|control|control (ssRNA)
RNA: GGGAGUUCUACAGUCCGACGAUCCCACCUGGAGCGGAUGAAGAAGAACCUGGAGCAGACGGUGAAGGACCUGCAGCACCGUCUAGAUGAGGCUGAACAACUGGCGCUGAAGGGCGGGAAGAAGCAGAUCCAGAAACUGGAGAACAACAGAGGAUUGAGCAUCA
B6: chr7:152122106:152122213:+|3pUTR|ENSG00000178234|unk|total|mutant (ssRNA)
RNA: GGGAGUUCUACAGUCCGACGAUCAGUGGUUUUUAUCUGAUCAGGAACUUGUCAUGAUUUCCUUUCUCCGACUUCACCGGAGACCGUGCUUUAAAAAAAAAAAAAACUUCUAUUAUUUGUUCCGUAUGUUGUAAGCCGAUCAUUCAACAGAGGAUUGAGCAUCA
B7: ENSG00000186472:stop:overlap|stop_codon|ENSG00000186472|stop_codon|NA|stop_codon (ssRNA)
RNA: GGGAGUUCUACAGUCCGACGAUCUUUCUUGUAAAUGGAAAUUUUAUCAUGUGUAUAGAUUCUGUAGCAUGCUUUUCUUUAUUUAGUUUUACUUUAUUCCUUUAUUGUUCUGUUUCUUGAUUGUUUGCUUGAUUUGUUUGGUGUCAACAGAGGAUUGAGCAUCA
B8: chr17:57972098:57972209:-|3pUTR|ENSG00000136451|unk|FALSE|bound_elsewhere (ssRNA)
RNA: GGGAGUUCUACAGUCCGACGAUCCUAGAAUGUGGUUGUCAGAACCCUGAAAGUAUUAGUUCUAAAAAAAAAAAGAUAUAUACUAGAAGUAAUUGUUUUAUCAAUUCAUUGUAUAAUAAACAGGAGUGAGACUUCAUUGUAUGACAACAGAGGAUUGAGCAUCA
B9: chr3:45823315:45826332:-|three_prime_utr|ENSG00000163818|control|control|control (ssRNA)
RNA: GGGAGUUCUACAGUCCGACGAUCUCAGGCAUGUAUUUUGAAAAGCAUUUUGUCAUAUCCCCUCUCCUUAUUUUUCUAAUAUUUAGACUUUGAAUAUUUAGAACUAGAGUUCCUAUUUUCAGCUAGUUGAAAACAGAGAAAACCCAACAGAGGAUUGAGCAUCA
B10: chr17:57972098:57972209:-|3pUTR|ENSG00000136451|unk|total|mutant (ssRNA)
RNA: B8 RNA with U25C, A26C, U56C, A57C, U83C, A84C
B11: ENSG00000136451:be:win_3801|3pUTR|ENSG00000136451|bound_else_gene|NA|bound_elsewhere_windowed (ssRNA)
RNA: GGGAGUUCUACAGUCCGACGAUCACCCCUAAGCUAGAAUGUGGUUGUCAGAACCCUGAAAGUAUUAGUUCUAAAAAAAAAAAGAUAUAUACUAGAAGUAAUUGUUUUAUCAAUUCAUUGUAUAAUAAACAGGAGUGAGACUUCCAACAGAGGAUUGAGCAUCA
B12: ENSG00000136451:be:win_3751|3pUTR|ENSG00000136451|bound_else_gene|NA|bound_elsewhere_windowed (ssRNA)
RNA: GGGAGUUCUACAGUCCGACGAUCCUCCACAGUGGUCCAAGGAGCAGUCCUCAGUGGGGGCAGGUGUGGGCCCUACCCCUAAGCUAGAAUGUGGUUGUCAGAACCCUGAAAGUAUUAGUUCUAAAAAAAAAAAGAUAUAUACUACAACAGAGGAUUGAGCAUCA

Target: MSI1 full-length (mouse, UniProt Q61474 1-362)
Test: nsRBNS (natural sequence RNA bind-n-seq); RBNS binding buffer (assumed for nsRBNS): 25 mM Tris pH 7.5, 150 mM KCl, 3 mM MgCl2, 0.01% Triton X-100, 500 ug/ml BSA, 20 U/ml SUPERase-In, 4 C; UNK is unkempt and MSI1 is Musashi-1; names of the RNAs are library labels; protein concentration not given here; high values mean tight binding

Sequence of MSI1 full-length (Q61474 whole entry): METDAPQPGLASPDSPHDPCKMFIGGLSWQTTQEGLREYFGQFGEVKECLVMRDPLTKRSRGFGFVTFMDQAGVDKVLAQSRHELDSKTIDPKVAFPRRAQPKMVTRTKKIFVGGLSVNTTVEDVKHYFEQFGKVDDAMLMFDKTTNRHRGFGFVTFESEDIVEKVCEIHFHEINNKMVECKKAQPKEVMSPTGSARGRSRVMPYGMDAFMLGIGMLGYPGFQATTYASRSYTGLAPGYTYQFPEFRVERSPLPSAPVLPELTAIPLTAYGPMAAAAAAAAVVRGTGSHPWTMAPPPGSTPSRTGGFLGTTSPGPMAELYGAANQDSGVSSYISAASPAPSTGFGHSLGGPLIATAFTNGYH

Row | Binder | binding signal [enrichment R]
1 | B1 | 0.506
2 | B2 | 0.371
3 | B3 | 0.595
4 | B4 | 0.305
5 | B5 | 0.485
6 | B6 | 1.74
7 | B7 | 0.35
8 | B8 | 29.3
9 | B9 | 5.79
10 | B10 | 0.711
11 | B11 | 16.4
12 | B12 | 1.89
